We go through 35 molecules from ChEMBL document CHEMBL3433997, “St. Jude Leishmania screening dataset” (2016).

Holding throughout (assay type): functional
Experiment [1] concerns the target Solute carrier family 2, facilitated glucose transporter member 1 (Homo sapiens) (UniProt P11166). In words: ST_JUDE_LEISH: Cytotoxicity at 2uM final concentration against transgenic Leishmania Mexicana promastigotes LmGLUT1 that are glucose transport deficient and complemented with the human glucose transporter GLUT1. Activity is measured by DNA content using SYBR green in vitro.

Experiment [2] has as its target Hexose transporter 1 (Plasmodium falciparum) (UniProt O97467). In words: ST_JUDE_LEISH: Cytotoxicity at 2uM final concentration against transgenic Leishmania Mexicana promastigotes LmPfHT that are glucose transport deficient and complemented with the Plasmodium falciparum hexose transporter. Activity is measured by DNA content using SYBR green in vitro.
In experiment [3] the target is Glucose transporter (Leishmania mexicana) (UniProt O61059). In words: ST_JUDE_LEISH: Cytotoxicity at 2uM final concentration against transgenic Leishmania Mexicana promastigotes LmGT2 that are glucose transport deficient and complemented with the L. Mexicana glucose transporter 2. Activity is measured by DNA content using SYBR green in vitro.

Solute carrier family 2, facilitated glucose transporter member 1 (Homo sapiens), sequence (P11166 whole entry): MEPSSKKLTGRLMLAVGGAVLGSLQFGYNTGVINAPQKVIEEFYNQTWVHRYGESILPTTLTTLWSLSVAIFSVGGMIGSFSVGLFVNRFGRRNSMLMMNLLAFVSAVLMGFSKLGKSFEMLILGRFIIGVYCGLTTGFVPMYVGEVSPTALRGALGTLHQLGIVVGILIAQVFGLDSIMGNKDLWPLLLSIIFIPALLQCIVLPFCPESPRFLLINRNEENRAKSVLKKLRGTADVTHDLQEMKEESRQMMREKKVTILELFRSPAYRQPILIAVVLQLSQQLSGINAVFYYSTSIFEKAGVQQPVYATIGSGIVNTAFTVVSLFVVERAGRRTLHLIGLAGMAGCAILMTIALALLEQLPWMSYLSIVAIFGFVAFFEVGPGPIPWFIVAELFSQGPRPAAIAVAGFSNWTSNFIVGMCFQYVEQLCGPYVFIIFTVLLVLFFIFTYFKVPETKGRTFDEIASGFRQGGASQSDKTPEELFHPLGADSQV

`CC1(C)N=C(NC(=O)c2ccc([N+](=O)[O-])cc2)N=C(N)N1OCc1ccc2ccccc2c1`: the figures for the inhibition in experiment [1], in experiment [2] and in experiment [3] were 3.85%, 4.18% and -0.07%, respectively.

`Cc1cc(OCCCN2CCCC2)ccc1NC(=O)COc1ccc(Cl)cc1C(=O)c1cc(C#N)cc(C(F)(F)F)c1`: the inhibition (in general, the relative decrease from the control value, in per cent) in experiment [1] worked out at 73%; in experiment [2], 11.6%; in experiment [3] it was 10.3%.

For the molecule `CCCCN(CCCC)CCCCNc1c2ccccc2nc2ccccc12`, the values for the inhibition in experiment [1], in experiment [2] and in experiment [3] were 26%, 31.3% and 12.3%, respectively.

Regarding `O=C(/C=C/c1ccc(Cl)c(Cl)c1)NCCCCCN1CCC(NC(=O)Nc2ccc(C(F)(F)F)cc2)CC1`, the inhibition in experiment [1] was determined as 8.19%; in experiment [2], 8.67%; in experiment [3] it was 8.81%.

As for `COc1cc2nc(NCCN3CCOCC3)n3nc(-c4ccccc4)nc3c2cc1OC`, the inhibition in experiment [1] amounted to 8.12%; in experiment [2] it was 6.56%; in experiment [3], 5.62%.

In the case of `CCc1cccc2sc(N3CCN(C(=O)c4ccc([N+](=O)[O-])o4)CC3)nc12`, the figures for the inhibition in experiment [1], in experiment [2] and in experiment [3] were 71.2%, 69.1% and 36.8%, respectively.

Consider `CC(=O)c1cccc(NC(=O)NC2CCN(CCCCCNC(=O)/C=C/c3ccc(Cl)c(Cl)c3)CC2)c1`, for which the inhibition in experiment [1] worked out at 1.56%; in experiment [2], 2.6%; in experiment [3], 5.52%.

`CN(C)CCCOc1cc(NC(=O)Nc2ccc(-c3ccncc3)c3ccccc23)ccc1I`: the inhibition in experiment [1] came out at 6.91%; in experiment [2], 6.1%; in experiment [3] it was 7.69%.

`Cc1ccc(F)c(OCC2CCN(c3ncc(C(=O)NC4CC4)cc3Cl)CC2)c1`: the inhibition is -1.14% in experiment [1], 2.1% in experiment [2] and 1.1% in experiment [3].

For `CCN1C(=O)N(CCC(C)C)C2(CCN(Cc3ccc(OC)cc3O)CC2)C1=O`, the inhibition in experiment [1] came out at 5.4%; in experiment [2], 3.01%; in experiment [3], 3%.

Regarding `COc1cc(NC(=O)/C=C/c2cccc3ccoc23)ccc1OCCN(C(C)C)C(C)C`, the inhibition in experiment [1] was found to be 9.36%; in experiment [2], 3.8%; in experiment [3], 1.81%.

With `NC1=NC(c2ccccc2)(c2ccccn2)C(=O)N1CCCc1ccccc1` (stereo not given), the inhibition in experiment [1] amounted to 6.44%; in experiment [2], 2.19%; in experiment [3] it was 1.77%.

For the molecule `CCOc1ccc(Br)cc1/C=C/C(=O)Nc1ccc2c(c1)CN(C)CCC2`, the values for the inhibition in experiment [1], in experiment [2] and in experiment [3] were 4.12%, 5.18% and 4.34%, respectively.

`COc1ccc2ncc(F)c(CCN3CC(O)C(CNCc4ccc5ccccc5c4)C3)c2n1` (stereo not given): the inhibition in experiment [1] turned out to be 15.5%; in experiment [2], 16.6%; in experiment [3], 6.63%.

Regarding `O=C(Nc1ccc(-c2nc3ccccc3[nH]2)cc1)c1cnc(Cl)c(Cl)c1`, the inhibition in experiment [1] was 0.44%; in experiment [2] it was -0.34%; in experiment [3] it was 2.62%.

For the molecule `NC1=NC(Cc2ccccc2)(c2ccncc2)C(=O)N1CCCc1ccccc1` (stereo not given), the inhibition in experiment [1] is 3.32%; in experiment [2], 3.32%; in experiment [3], 2.03%.

For `CC(C)COc1ccc(Cl)cc1Cc1ccc(-c2nc3ccc(C(F)(F)F)cc3[nH]2)o1`, the inhibition was determined as 0.04% in experiment [1], 0.46% in experiment [2] and 2.13% in experiment [3].

With `COC(=O)COc1cc(C(=O)NCCCCN2CCC(c3ccc4c(c3OC)CCCC4)CC2)ccc1-c1ccc(Cl)cc1`, the inhibition in experiment [1] came to 3.39%; in experiment [2], 2.65%; in experiment [3], 1.4%.

Turning to `COc1c(C2CCN(CCCCNC(=O)c3ccc(NC(=O)c4ccc(C#N)cc4)cc3)CC2)ccc2c1CCCC2`, the results for the inhibition in experiment [1], in experiment [2] and in experiment [3] were 1.73%, 0.65% and 0.9%, respectively.

With `Cc1ccc(Nc2nc(N/N=C/c3cccc(O)c3)nc(Nc3ccc([N+](=O)[O-])cc3)n2)cc1C`, the inhibition in experiment [1] was 3.08%; in experiment [2], 3.36%; in experiment [3] it was 2.77%.

Turning to `COc1cc(CN2CCC(NC(=O)[C@H](Cc3ccccc3)NC(=O)Nc3ccc(Oc4ccccc4)cc3)C2)ccc1O` (stereo not given in full), the inhibition in experiment [1] is 0.58%; in experiment [2] it was 1.77%; in experiment [3], -3.37%.

For the molecule `COc1ccc2nccc([C@@H](O)CN3CCC(NCc4cc5cccc(O)c5[nH]4)CC3)c2c1`, the inhibition in experiment [1] worked out at 1.85%; in experiment [2] it was 2.02%; in experiment [3], 3.77%.

As to `O=C(NCCCCN1CCN(c2cccc3ccccc23)CC1)c1ccc(NC(=O)c2ccc(Cl)cc2)cc1`, the inhibition in experiment [1] is 2.65%; in experiment [2] it was 2.81%; in experiment [3], 2.29%.

Turning to `Cn1cnc(CCNC(=O)c2ccc(-c3ccc(-c4nc5cc(C(F)(F)F)ccc5[nH]4)s3)cc2)c1`, the inhibition is 2.93% in experiment [1], 3.77% in experiment [2] and 3.14% in experiment [3].

Consider `COc1ccc(CCc2ccc(-c3c(C)[nH]c(C)c(Cl)c3=O)cc2)cc1OC`, for which the inhibition in experiment [1] came to 12%; in experiment [2], 11%; in experiment [3], 10.6%.

In the case of `CO/C(=C\C=C\c1cc2cc(Cl)c(Cl)cc2[nH]1)C(=O)NCC(C)(C)CN(C)C`, the inhibition in experiment [1] is -1.89%; in experiment [2], 2.21%; in experiment [3], 1.65%.

As for `N#CC(CC(=O)c1ccc(Cl)cc1)c1cccc(F)c1` (stereo not given), the inhibition in experiment [1] was 1.46%; in experiment [2], -1.27%; in experiment [3] it was 1.13%.

For the molecule `CN1CCC[C@H]1COc1ccc(CN2CC[C@H](NC(=O)c3ccc(Cl)c(Cl)c3)C2)cc1Cl`, the inhibition is 1.83% in experiment [1], 0.86% in experiment [2] and -0.76% in experiment [3].

Turning to `Cc1cccc2nc(-c3ccc(-c4ccc(CNCCCNS(C)(=O)=O)cc4)s3)[nH]c12`, the inhibition in experiment [1] worked out at 7.9%; in experiment [2], 8.05%; in experiment [3], 6.95%.

Turning to `CCCC(=O)NC(c1ccc(C(C)C)cc1)c1ccc2cccnc2c1O` (stereo not given), the inhibition amounted to 2.04% in experiment [1], 3.11% in experiment [2] and 0.65% in experiment [3].

For `CC(CN1CCN(C)CC1)C(=O)Nc1ccc(-c2ccc(-c3nc4ccccc4[nH]3)s2)cc1` (stereo not given), the inhibition amounted to 5.66% in experiment [1], 5.15% in experiment [2] and 3.56% in experiment [3].

With `CC(=O)c1c(Nc2c(C)cc(C)cc2C)oc(C)cc1=O`, the inhibition in experiment [1] was 3.7%; in experiment [2], 5.4%; in experiment [3], 3.1%.

`CCN1CCN(CCCNc2ccnc3cc(Cl)ccc23)CC1`: the inhibition is 0.93% in experiment [1], 2.24% in experiment [2] and 2.15% in experiment [3].

With `COc1c(C2CCN(CCCCNC(=O)c3ccc(C)c(-c4ccc(C(F)(F)F)cc4)c3)CC2)ccc2c1CCCC2`, the inhibition was -1.99% in experiment [1], -1.46% in experiment [2] and -0.09% in experiment [3].

For the molecule `COc1ccc(-c2cccc(CNCc3ccc(F)cc3)c2)cc1S(=O)(=O)NCCN1CCCC1`, the inhibition in experiment [1] is 7.5%; in experiment [2], 8.55%; in experiment [3] it was 6.87%.
